Where “and” joins values, the source holds several entries; their conditions need not be identical. Identical values can stand only once. The panel holds about 83,000 compounds, 20% with a hit somewhere; the sample as a whole holds those more often.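 Testing used 96-well plates and a 48-hour single-concentration exposure. Example: -40 means 40% of the starting cells died.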 Calls of active or inactive are those of the source. Rule for the calls: active = growth percent below 10; inactive = the rest.
Assays:
Test in all cases: NCI-60 one-dose screen, 48 h (100 = growth as untreated, 0 = no growth, -100 = all killed)
Details in all cases: 10 µM unless noted
SK-MEL-2 melanoma = tested on: SK-MEL-2 melanoma
EKVX NSCLC = tested on: EKVX NSCLC
SN12C renal = tested on: SN12C renal
UO-31 renal = tested on: UO-31 renal
TK-10 renal = tested on: TK-10 renal
ACHN renal = tested on: ACHN renal
CAKI-1 renal = tested on: CAKI-1 renal
A498 renal = tested on: A498 renal
CCRF-CEM leukemia = tested on: CCRF-CEM leukemia
MOLT-4 leukemia = tested on: MOLT-4 leukemia
RPMI-8226 leukemia = tested on: RPMI-8226 leukemia
OVCAR-8 ovarian = tested on: OVCAR-8 ovarian
OVCAR-5 ovarian = tested on: OVCAR-5 ovarian
OVCAR-4 ovarian = tested on: OVCAR-4 ovarian
SK-OV-3 ovarian = tested on: SK-OV-3 ovarian
IGROV1 ovarian = tested on: IGROV1 ovarian
OVCAR-3 ovarian = tested on: OVCAR-3 ovarian
HS 578T breast = tested on: HS 578T breast
NCI/ADR-RES ovarian = tested on: NCI/ADR-RES ovarian
SR leukemia = tested on: SR leukemia

In the case of `CC(C)N=c1cc2n(-c3ccc(Cl)cc3)c3ccccc3nc-2cc1Nc1ccc(Cl)cc1`, the growth (SK-MEL-2 melanoma) is reported as -32.7% (active) and 0.294% (active) and -36.1% (active), the growth (EKVX NSCLC) is reported as 39.6% (inactive) and 23% (inactive) and 12.3% (inactive) and the growth (SN12C renal) is reported as 16.9% (inactive) and 25.6% (inactive) and 1.46% (active). For the same compound, the growth (UO-31 renal) was 27.9% (inactive) and -17% (active) and -5.99% (active), the growth (TK-10 renal) was 26.2% (inactive) and 58.6% (inactive) and 5.66% (active) and the growth (ACHN renal) was 27.2% (inactive) and 30.9% (inactive) and 17.8% (inactive). The growth (CAKI-1 renal) was 40.5% (inactive) and 22.6% (inactive) and 5.83% (active), the growth (A498 renal) was 74.8% (inactive) and 18.4% (inactive) and the growth (CCRF-CEM leukemia) was 15% (inactive) and 28.5% (inactive) and 1.85% (active). The growth (MOLT-4 leukemia) was 6.96% (active) and 15.3% (inactive) and -11.7% (active), the growth (RPMI-8226 leukemia) was 2.57% (active) and -21.9% (active) and -42.6% (active) and the growth (OVCAR-8 ovarian) was 15.1% (inactive) and 48.7% (inactive) and 14.1% (inactive). For the same compound, the growth (OVCAR-5 ovarian) was 38.3% (inactive) and 49.6% (inactive) and 11.3% (inactive), the growth (OVCAR-4 ovarian) was 5.39% (active) and 11.1% (inactive) and 7.85% (active) and the growth (SK-OV-3 ovarian) was 37.6% (inactive) and 52.9% (inactive) and 42.6% (inactive). For the same compound, the growth (IGROV1 ovarian) was 30.2% (inactive) and -9.37% (active), the growth (OVCAR-3 ovarian) was -37.5% (active) and -71.1% (active) and -66.3% (active) and the growth (HS 578T breast) was -13.2% (active) and 13.1% (inactive). For the same compound, the growth (NCI/ADR-RES ovarian) was 23.2% (inactive) and -2.63% (active) and 39.2% (inactive).

`CCOC(=O)c1c(C)oc(C)c(C(=O)OCC)c1=O` was tested, and the growth (SK-MEL-2 melanoma) was 111% (inactive) and 112% (inactive), the growth (EKVX NSCLC) was 128% (inactive) and 104% (inactive) and the growth (SN12C renal) was 113% (inactive) and 97.9% (inactive). For the same compound, the growth (UO-31 renal) was 96.6% (inactive) and 86.9% (inactive), the growth (TK-10 renal) was 98.1% (inactive) and 106% (inactive) and the growth (ACHN renal) was 102% (inactive) and 105% (inactive). For the same compound, the growth (CAKI-1 renal) was 103% (inactive) and 95.4% (inactive), the growth (A498 renal) was 113% (inactive) and 117% (inactive) and the growth (CCRF-CEM leukemia) was 96% (inactive) and 108% (inactive). The growth (MOLT-4 leukemia) was 150% (inactive) and 80.2% (inactive), the growth (SR leukemia) was 118% (inactive) and 85% (inactive) and the growth (RPMI-8226 leukemia) was 85.9% (inactive) and 94.5% (inactive). For the same compound, the growth (OVCAR-8 ovarian) was 104% (inactive) and 102% (inactive), the growth (OVCAR-5 ovarian) was 114% (inactive) and the growth (OVCAR-4 ovarian) was 105% (inactive) and 94.6% (inactive). For the same compound, the growth (IGROV1 ovarian) was 114% (inactive) and 94.7% (inactive), the growth (OVCAR-3 ovarian) was 105% (inactive) and 127% (inactive) and the growth (HS 578T breast) was 109% (inactive). The growth (NCI/ADR-RES ovarian) was 108% (inactive).

For `CNC(=O)c1ccc(C)c(-n2c(C)cc(OCc3ccc(F)cc3F)c(Br)c2=O)c1`, the growth (SK-MEL-2 melanoma) was 89.3% (inactive), the growth (EKVX NSCLC) was 78.7% (inactive) and 87.7% (inactive) and the growth (SN12C renal) was 83.7% (inactive) and 86.1% (inactive). The growth (UO-31 renal) was 52.5% (inactive) and 71.8% (inactive), the growth (TK-10 renal) was 74.6% (inactive) and 102% (inactive) and the growth (ACHN renal) was 68.6% (inactive) and 88.2% (inactive). For the same compound, the growth (CAKI-1 renal) was 62.9% (inactive) and 79.1% (inactive), the growth (A498 renal) was 78.7% (inactive) and the growth (CCRF-CEM leukemia) was 77.4% (inactive) and 89.1% (inactive). For the same compound, the growth (MOLT-4 leukemia) was 78.8% (inactive) and 91.8% (inactive), the growth (SR leukemia) was 64.9% (inactive) and 85.9% (inactive) and the growth (RPMI-8226 leukemia) was 48.2% (inactive) and 74% (inactive). The growth (OVCAR-8 ovarian) was 70.3% (inactive) and 86.8% (inactive), the growth (OVCAR-5 ovarian) was 77.1% (inactive) and 86.2% (inactive) and the growth (OVCAR-4 ovarian) was 73.7% (inactive) and 84.9% (inactive). The growth (IGROV1 ovarian) was 84.6% (inactive) and 92% (inactive), the growth (OVCAR-3 ovarian) was 85.1% (inactive) and 101% (inactive) and the growth (HS 578T breast) was 103% (inactive). The growth (NCI/ADR-RES ovarian) was 80.5% (inactive) and 80.7% (inactive).

With `Oc1ccc(/C=C/c2ccccc2)cc1` the growth (SK-MEL-2 melanoma) was 98.4% (inactive) and 98.8% (inactive), the growth (EKVX NSCLC) was 76.9% (inactive) and 108% (inactive) and the growth (SN12C renal) was 74.5% (inactive) and 72.4% (inactive). The growth (UO-31 renal) was 17.8% (inactive) and 11.6% (inactive), the growth (TK-10 renal) was 92.9% (inactive) and 65.1% (inactive) and the growth (ACHN renal) was 17.3% (inactive) and 16.2% (inactive). For the same compound, the growth (CAKI-1 renal) was 6.76% (active), the growth (A498 renal) was 83.1% (inactive) and 59.4% (inactive) and the growth (CCRF-CEM leukemia) was 33.5% (inactive) and 33.3% (inactive). For the same compound, the growth (MOLT-4 leukemia) was 61.6% (inactive) and 47.5% (inactive), the growth (RPMI-8226 leukemia) was 61.3% (inactive) and 81.8% (inactive) and the growth (OVCAR-8 ovarian) was 66.2% (inactive) and 50.5% (inactive). The growth (OVCAR-5 ovarian) was 97.5% (inactive) and 140% (inactive), the growth (OVCAR-4 ovarian) was 61.5% (inactive) and the growth (SK-OV-3 ovarian) was 94.8% (inactive) and 99.4% (inactive). For the same compound, the growth (IGROV1 ovarian) was 57.5% (inactive) and 59.9% (inactive), the growth (OVCAR-3 ovarian) was 79.1% (inactive) and 76.5% (inactive) and the growth (HS 578T breast) was 86.7% (inactive). The growth (NCI/ADR-RES ovarian) was 43.5% (inactive) and 41.6% (inactive).

With `c1ccc(N(c2ccccc2)c2ccccc2)cc1` the growth (SK-MEL-2 melanoma) was 99.8% (inactive), the growth (EKVX NSCLC) was 101% (inactive) and the growth (SN12C renal) was 106% (inactive). The growth (UO-31 renal) was 86.8% (inactive), the growth (TK-10 renal) was 98.9% (inactive) and the growth (ACHN renal) was 103% (inactive). The growth (CAKI-1 renal) was 90.3% (inactive), the growth (A498 renal) was 117% (inactive) and the growth (CCRF-CEM leukemia) was 98% (inactive). The growth (MOLT-4 leukemia) was 95.4% (inactive), the growth (SR leukemia) was 79.3% (inactive) and the growth (RPMI-8226 leukemia) was 100% (inactive). For the same compound, the growth (OVCAR-8 ovarian) was 97.5% (inactive), the growth (OVCAR-5 ovarian) was 104% (inactive) and the growth (OVCAR-4 ovarian) was 114% (inactive). The growth (IGROV1 ovarian) was 104% (inactive), the growth (OVCAR-3 ovarian) was 112% (inactive) and the growth (HS 578T breast) was 110% (inactive). For the same compound, the growth (NCI/ADR-RES ovarian) was 105% (inactive).

For `O=C(O)CN(CCN(CC(=O)O)CC(=O)O)CCN(CC(=O)O)CC(=O)O`, the growth (SK-MEL-2 melanoma) was -31.4% (active) and 101% (inactive) and 93.2% (inactive), the growth (EKVX NSCLC) was -24.9% (active) and 105% (inactive) and 111% (inactive) and the growth (SN12C renal) was 1.71% (active) and 99.1% (inactive) and 101% (inactive). For the same compound, the growth (UO-31 renal) was -3.87% (active) and 77.1% (inactive) and 99.1% (inactive), the growth (TK-10 renal) was -24.1% (active) and 110% (inactive) and 94% (inactive) and the growth (ACHN renal) was 97.5% (inactive) and 104% (inactive). The growth (CAKI-1 renal) was -7.19% (active) and 87% (inactive), the growth (A498 renal) was 12.7% (inactive) and the growth (CCRF-CEM leukemia) was 5.22% (active) and 97.7% (inactive) and 102% (inactive). The growth (MOLT-4 leukemia) was -17.3% (active) and 113% (inactive) and 96% (inactive), the growth (RPMI-8226 leukemia) was 14.4% (inactive) and 102% (inactive) and 101% (inactive) and the growth (OVCAR-8 ovarian) was -15.6% (active) and 97.9% (inactive) and 99.4% (inactive). For the same compound, the growth (OVCAR-5 ovarian) was 89.8% (inactive) and 109% (inactive), the growth (OVCAR-4 ovarian) was 20.2% (inactive) and 105% (inactive) and 100% (inactive) and the growth (SK-OV-3 ovarian) was 0.709% (active) and 105% (inactive) and 108% (inactive). For the same compound, the growth (IGROV1 ovarian) was 15% (inactive), the growth (OVCAR-3 ovarian) was -17.3% (active) and 110% (inactive) and 108% (inactive) and the growth (HS 578T breast) was 7.28% (active) and 134% (inactive). For the same compound, the growth (NCI/ADR-RES ovarian) was -37.7% (active) and 110% (inactive) and 113% (inactive).

`Clc1ccc(SSc2ccc(Cl)cc2)cc1` was tested, and the growth (SK-MEL-2 melanoma) was 101% (inactive) and 111% (inactive), the growth (EKVX NSCLC) was 103% (inactive) and 68.6% (inactive) and the growth (SN12C renal) was 97.5% (inactive) and 42.4% (inactive). The growth (UO-31 renal) was 85% (inactive) and 46.7% (inactive), the growth (TK-10 renal) was 88% (inactive) and 106% (inactive) and the growth (ACHN renal) was 99.4% (inactive) and 99.7% (inactive). The growth (CAKI-1 renal) was 95.8% (inactive) and 94.5% (inactive), the growth (A498 renal) was 87.9% (inactive) and 74.6% (inactive) and the growth (CCRF-CEM leukemia) was 97.9% (inactive). The growth (MOLT-4 leukemia) was 98.6% (inactive), the growth (SR leukemia) was 104% (inactive) and the growth (RPMI-8226 leukemia) was 102% (inactive) and 58.2% (inactive). For the same compound, the growth (OVCAR-8 ovarian) was 97.6% (inactive) and 86% (inactive), the growth (OVCAR-5 ovarian) was 93.9% (inactive) and 119% (inactive) and the growth (OVCAR-4 ovarian) was 103% (inactive) and 84.9% (inactive). The growth (IGROV1 ovarian) was 102% (inactive) and 83.4% (inactive), the growth (OVCAR-3 ovarian) was 101% (inactive) and 110% (inactive) and the growth (HS 578T breast) was 97.9% (inactive) and 93.4% (inactive). The growth (NCI/ADR-RES ovarian) was 99.2% (inactive) and 81.8% (inactive).

With `O=C(Nc1cccc(Cl)c1)c1cc2ccccc2cc1O` the growth (SK-MEL-2 melanoma) was 27.3% (inactive) and 7.7% (active), the growth (EKVX NSCLC) was 10.5% (inactive) and 15.9% (inactive) and the growth (SN12C renal) was 4.02% (active) and 7.65% (active). The growth (UO-31 renal) was 5.45% (active) and -9.87% (active), the growth (TK-10 renal) was 54.7% (inactive) and 26.8% (inactive) and the growth (ACHN renal) was 12.8% (inactive) and 12.2% (inactive). For the same compound, the growth (CAKI-1 renal) was 3.2% (active) and -1.64% (active), the growth (A498 renal) was -33.6% (active) and the growth (CCRF-CEM leukemia) was 38.2% (inactive) and 53.2% (inactive). For the same compound, the growth (MOLT-4 leukemia) was 26.3% (inactive) and 11.1% (inactive), the growth (SR leukemia) was 23.4% (inactive) and 3.87% (active) and the growth (RPMI-8226 leukemia) was -19.4% (active) and -4.12% (active). For the same compound, the growth (OVCAR-8 ovarian) was 11.2% (inactive) and 8.75% (active), the growth (OVCAR-5 ovarian) was 97.2% (inactive) and 56.4% (inactive) and the growth (OVCAR-4 ovarian) was 29.7% (inactive) and 10.1% (inactive). For the same compound, the growth (IGROV1 ovarian) was 22.6% (inactive) and 24.2% (inactive), the growth (OVCAR-3 ovarian) was 18.5% (inactive) and 14.7% (inactive) and the growth (HS 578T breast) was 17.5% (inactive) and 21.8% (inactive). For the same compound, the growth (NCI/ADR-RES ovarian) was 4.12% (active) and 9.44% (active).
